Reference: PubChem BioAssay
Several values for one entry are separate records, joined by “and”; a condition that tells them apart may be missing. Equal entries are not always repeated. Results filed as inconclusive are left out. For some of these results: Entries with a potency or affinity are not part of this list. Activity calls are given as the source filed them. Rule as the data show it, unless noted: active = inhibition above about 80%; inactive = the rest.

Columns and labels:
[1] = rescue of PC12 cells from polyQ htt toxicity – LDH release (AID 1610); conditions: PC12 mutant huntingtin toxicity, final LDH at 4 uM, stronger effect = lower value
[2] = target: Calcium-dependent protein kinase 1 (Plasmodium falciparum (isolate 3D7)) (UniProt P62344); experiment: PfCDPK1 kinase inhibitors, biochemical, TCAMS library (AID 1159585; cut-off not given, nearly all actives have IC50 up to about 0.98 µM;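 also: inhibitors leave more ATP so luminescence rises with inhibition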); conditions: recombinant PfCDPK1, Kinase-Glo ATP depletion luminescence
[3] = target: Plasmodium falciparum protein kinase 6 (PK6, PF3D7_1337100) (UniProt Q8IDW1); experiment: PfPK6 kinase inhibitors, biochemical, TCAMS library (AID 1159586; call rule not given here); conditions: recombinant PfPK6, Kinase-Glo ATP depletion luminescence
[4] = target: Protein kinase 7 (PK7), Plasmodium falciparum 3D7 (PF3D7_0213400) (UniProt Q7YTF7); experiment: inhibition of Plasmodium PK7 catalytic activity – biochemical, TCAMS antimalarial set, Kinase-Glo luminescence (AID 1159587; call rule not given here); conditions: recombinant PfPK7, Kinase-Glo ATP depletion luminescence
[5] = viability loss in pontine glioma line – cell-based, SU-DIPG-XXV, MIPE5.0, CellTiter-Glo, qHTS, dose response (AID 1347065; cut-off not given, nearly all actives have AC50 up to about 26 µM;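 also: cells exposed to compound for 48 hours before ATP readout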); conditions: CellTiter-Glo ATP luminescence
[6] = chitosan synthesis blockers in C. neoformans – flow cytometry, Cibacron Brilliant Red staining (AID 1347148; call rule not given here;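 also: compound exposure lasted three days at 37 degrees C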); conditions: Cryptococcus neoformans chitosan, stronger effect = lower value; at 10 µM unless noted
[7] = viability loss in pontine glioma line – cell-based, SU-DIPG-XIII, MIPE5.0, CellTiter-Glo, qHTS, dose response (AID 1347064; cut-off not given, nearly all actives have AC50 up to about 23 µM;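 as to AC50: cells exposed to compound for 48 hours before the viability read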); conditions: CellTiter-Glo ATP luminescence
[8] = compounds altering HSF1 focus formation in cells – imaging, Selleck Cancer Library (AID 1347162; in the data active = plate-normalised HSF1 focus index below about 0.46); conditions: human cells, HSF1 nuclear foci imaging, at 10 µM; SSMD: measured here: HSF1 foci SSMD mean; cell count: measured here: cell number; plate-normalised HSF1 focus index: stronger effect = lower value
[9] = growth inhibition, single agents and combos, LFS_MB_1R, cell-based, cisplatin or BGB combos, synergistic combos for chromothripsis tumors (AID 1671452); conditions: LFS_MB_1R medulloblastoma cells, stronger effect = higher value;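 also: cells exposed for 96 hours before readout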
[10] = growth inhibition, single agents and combos, CRL2098, cell-based, BGB or cisplatin IC20 combos, synergistic combos for chromothripsis tumors (AID 1671454); conditions: CRL2098 osteosarcoma cells, drug combinations, stronger effect = higher value;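 also: cells exposed for 96 h before readout; 0% = vehicle DMSO and 100% = killing by high DMSO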
[11] = growth inhibition, single agents and combos, HD-MB03, cell-based, BGB or cisplatin IC20 combos, synergistic combos for chromothripsis tumors (AID 1671455; in the data active = inhibition above about 83%;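 also: 0% = vehicle DMSO and 100% = high DMSO as cytotoxic control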); conditions: HD-MB03 medulloblastoma cells, stronger effect = higher value
[12] = growth inhibition, single agents and combos, UWB1.289, cell-based, BGB or cisplatin combos, synergistic combos for chromothripsis tumors (AID 1671456); conditions: UWB1.289 ovarian carcinoma cells, stronger effect = higher value;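 also: cells exposed to compound for four days; 0% = vehicle DMSO and 100% = killing by high DMSO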
[13] = growth inhibition, single agents and combos, LFS_MB_2R, cell-based, cisplatin combos, synergistic combos for chromothripsis tumors (AID 1671457); conditions: LFS_MB_2R medulloblastoma cells, stronger effect = higher value;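 also: cells exposed to compound for four days before readout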
[14] = growth inhibition, MDA-MB-436, cell-based, BGB or cisplatin combos, synergistic combos for chromothripsis tumors (AID 1671458; call rule not given here;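 also: cells exposed for 96 hours; 0% = vehicle DMSO and 100% = killing by high DMSO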); conditions: MDA-MB-436 breast carcinoma growth inhibition, drug combinations, stronger effect = higher value
[15] = UWB1.289_BRCA1 ovarian cancer growth, cell-based, BGB or cisplatin combinations (AID 1671459); conditions: UWB1.289 BRCA1 ovarian carcinoma, drug combinations, stronger effect = higher value
[16] = drug combination toxicity in non-malignant astrocytes – cell-based, BGB or cisplatin IC20 combos, cytotoxicity control for chromothriptic childhood tumor combination screen (AID 1671460); conditions: Human astrocytes, viability inhibition, drug combinations, at 0.5 µM, stronger effect = higher value;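 also: cells exposed to compounds for 96 hours before viability readout; 0% = vehicle and 100% = killing control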
[17] = BT084 cell growth, single and combined drugs, ICGC_MB145, cisplatin and BGB IC40 combos (AID 1671461); conditions: BT084 medulloblastoma cells, drug combinations, stronger effect = higher value;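 also: cells exposed to drugs for 96 hours; 0% = vehicle DMSO and 100% = high DMSO full killing control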
[18] = RCMB18 cell growth, single agent and combined, cisplatin and BGB IC40 combos (AID 1671462); conditions: RCMB18 medulloblastoma cells, stronger effect = higher value;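 also: cells exposed to compound for four days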
[19] = CRL1545 cell growth, single agent and combined, cisplatin and BGB IC20 combos (AID 1671464); conditions: CRL1545 osteosarcoma cells, stronger effect = higher value;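 also: cells exposed to compound for 96 hours before readout; 0% = vehicle DMSO and 100% = high DMSO killing control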
[20] = measured here: combination with cisplatin, at 0.5 µM
[21] = measured here: combination with cisplatin, at 5 µM

Plasmodium falciparum protein kinase 6 (PK6, PF3D7_1337100), sequence (Q8IDW1 1-305): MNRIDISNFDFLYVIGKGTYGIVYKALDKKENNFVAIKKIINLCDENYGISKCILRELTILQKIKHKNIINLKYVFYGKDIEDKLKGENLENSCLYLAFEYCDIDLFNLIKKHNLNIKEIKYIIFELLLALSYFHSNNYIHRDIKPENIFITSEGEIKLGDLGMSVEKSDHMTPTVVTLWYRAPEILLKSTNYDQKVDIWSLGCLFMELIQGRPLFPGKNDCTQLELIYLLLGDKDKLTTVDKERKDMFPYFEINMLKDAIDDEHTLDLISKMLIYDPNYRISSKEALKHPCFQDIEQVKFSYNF
Calcium-dependent protein kinase 1 (Plasmodium falciparum (isolate 3D7)), sequence (P62344 whole entry, looked up): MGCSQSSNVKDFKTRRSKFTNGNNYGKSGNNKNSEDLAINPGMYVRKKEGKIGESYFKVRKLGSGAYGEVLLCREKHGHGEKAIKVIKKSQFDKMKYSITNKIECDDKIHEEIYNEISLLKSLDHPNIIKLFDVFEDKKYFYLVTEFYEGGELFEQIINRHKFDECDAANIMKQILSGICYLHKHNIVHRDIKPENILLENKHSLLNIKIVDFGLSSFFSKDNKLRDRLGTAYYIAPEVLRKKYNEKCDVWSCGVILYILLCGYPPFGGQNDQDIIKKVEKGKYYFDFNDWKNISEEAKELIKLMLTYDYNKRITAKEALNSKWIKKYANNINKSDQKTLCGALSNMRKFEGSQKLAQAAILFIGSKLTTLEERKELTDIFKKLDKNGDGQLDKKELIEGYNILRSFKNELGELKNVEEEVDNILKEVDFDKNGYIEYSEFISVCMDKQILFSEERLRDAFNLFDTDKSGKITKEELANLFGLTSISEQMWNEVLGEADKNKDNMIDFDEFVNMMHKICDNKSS
Protein kinase 7 (PK7), Plasmodium falciparum 3D7 (PF3D7_0213400), sequence (Q7YTF7 1-343): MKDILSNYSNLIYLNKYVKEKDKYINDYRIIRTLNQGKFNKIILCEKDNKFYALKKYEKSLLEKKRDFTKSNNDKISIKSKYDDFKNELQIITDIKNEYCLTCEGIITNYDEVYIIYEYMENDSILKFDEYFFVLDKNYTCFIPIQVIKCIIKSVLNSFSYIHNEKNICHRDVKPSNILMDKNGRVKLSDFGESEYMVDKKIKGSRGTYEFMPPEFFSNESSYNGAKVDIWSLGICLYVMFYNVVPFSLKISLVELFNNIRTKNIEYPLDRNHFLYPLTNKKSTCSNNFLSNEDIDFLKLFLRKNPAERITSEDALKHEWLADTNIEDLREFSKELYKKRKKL

C[C@@H]1C[C@@H]([C@H](O)CC2CC(=O)NC(=O)C2)C(=O)[C@@H](C)C1
normalised LDH release [1]: 0.469
outcome [2]: inactive
outcome [3]: inactive
outcome [4]: inactive
AC50 [5]: 372 nM (active)
fold fluorescence [6]: 9.32 [at 177.7 µM] (inactive)

CN(C)[C@@H]1C(=O)C(C(N)=O)=C(O)[C@@]2(O)C(=O)C3=C(O)c4c(O)cccc4[C@@](C)(O)[C@H]3[C@H](O)[C@@H]12
normalised LDH release [1]: 0.818
outcome [7]: inactive

O=C(O)c1nn(Cc2ccc(Cl)cc2Cl)c2ccccc12
outcome [5]: inactive
SSMD [8]: 0.502
cell count [8]: 6570
plate-normalised HSF1 focus index [8]: 1.03 (inactive)

N[C@@H](Cc1ccc(N(CCCl)CCCl)cc1)C(=O)O
AC50 [7]: 18.6 µM (active)
SSMD [8]: 1.42
cell count [8]: 7340
plate-normalised HSF1 focus index [8]: 1.09 (inactive)

CCC1(c2ccc(N)cc2)CCC(=O)NC1=O (centres undefined)
outcome [5]: inactive
SSMD [8]: 1.46
cell count [8]: 7280
plate-normalised HSF1 focus index [8]: 1.05 (inactive)

O=c1[nH]c2ccccc2n1C1CCN(CCCC(c2ccc(F)cc2)c2ccc(F)cc2)CC1
normalised LDH release [1]: 0.918
fold fluorescence [6]: 5.15 [at 108.3 µM] (inactive)

O=c1[nH]c2ccccc2n1CCCN1CCC(n2c(=O)[nH]c3cc(Cl)ccc32)CC1
outcome [7]: inactive

CC[n+]1c(-c2ccccc2)c2cc(N)ccc2c2ccc(N)cc21
normalised LDH release [1]: 0.673

N[C@@H]1C[C@H]1c1ccccc1
outcome [7]: inactive
outcome [5]: inactive

C[C@@H]1O[C@@H](O[C@H]2C[C@@H](O)[C@]3(CO)[C@H]4[C@H](O)C[C@]5(C)[C@@H](C6=CC(=O)OC6)CC[C@]5(O)[C@@H]4CC[C@]3(O)C2)[C@H](O)[C@H](O)[C@H]1O
AC50 [5]: 93.4 nM (active)
fold fluorescence [6]: 4.64 [at 85.5 µM] (inactive)

C[C@@H]1CC[C@H]2[C@@H](C)C(=O)O[C@@H]3O[C@@]4(C)CC[C@@H]1[C@]32OO4
outcome [5]: inactive

CNCC(O)c1ccc(O)cc1 (centres undefined)
outcome [7]: inactive
outcome [5]: inactive

Oc1cccc2cccnc12
normalised LDH release [1]: 1

N#Cc1nn(-c2c(Cl)cc(C(F)(F)F)cc2Cl)c(N)c1S(=O)C(F)(F)F (centres undefined)
fold fluorescence [6]: 4.35 [at 114.4 µM] (inactive)

CN1C(=O)COc2c(C(=O)NC3CN4CCC3CC4)cc(Cl)cc21 (centres undefined)
outcome [7]: inactive
outcome [5]: inactive

O=P1(NCCCl)OCCCN1CCCl (centres undefined)
outcome [7]: inactive
outcome [5]: inactive
inhibition ([9]; at 0.5 µM): -28.1% (inactive) and -35.8% (inactive)
inhibition ([9]; measured here: combination with BGB IC40, at 0.05 µM): 3.69% and -53.3%
inhibition [9, 20]: -0.682% and -78.4%
inhibition [9, 21]: -35.6% and -67.8%
inhibition ([10]; at 0.5 µM): -54.7% (inactive) and -66.2% (inactive)
inhibition ([10]; measured here: combination with BGB at IC20, at 0.5 µM): -36.5% and -70.3%
inhibition ([10]; measured here: combination with cisplatin at IC20, at 0.5 µM): -76.6% and -81.7%
inhibition ([11]; at 0.5 µM): -1.59% (inactive) and -13.1% (inactive)
inhibition ([11]; measured here: combo with BGB at IC20, at 0.5 µM): -0.444% and -33.2%
inhibition ([11]; measured here: combo with cisplatin at IC20, at 0.5 µM): -1.58% and -14.4%
inhibition ([12]; at 0.5 µM): -7.68% (inactive) and -24.2% (inactive)
inhibition ([12]; measured here: inhibition with BGB combination, at 0.05 µM): -37.9% and -17.6%
inhibition ([12]; measured here: inhibition with cisplatin combination, at 0.05 µM): -13.2% and -26.4%
inhibition ([13]; at 0.5 µM): -24.9% (inactive) and -21% (inactive)
inhibition [13, 20]: -18.4% and -33%
inhibition [13, 21]: -20.4% and -22.6%
inhibition ([14]; at 0.5 µM): -32.5% (inactive) and -17.3% (inactive)
inhibition ([14]; measured here: BGB combination, at 0.5 µM): -44.8% and -19%
inhibition ([14]; measured here: BGB combination, at 5 µM): -38% and -30.9%
inhibition ([14]; measured here: cisplatin combination, at 0.5 µM): -35.4% and -19.9%
inhibition ([14]; measured here: cisplatin combination, at 5 µM): -21.1% and -24.7%
inhibition ([15]; BGB combination, concentration series, at 5 µM): -15.7% and -7.29%
inhibition ([15]; at 0.5 µM): -18.2% (inactive) and -23.7% (inactive)
inhibition ([15]; cisplatin combination, concentration series, at 5 µM): -10.3% and -29.5%
inhibition [16]: -8.49% (inactive) and 1.06% (inactive)
inhibition ([16]; measured here: combo with BGB IC20): -4.33% and 4.18%
inhibition ([16]; measured here: combo with cisplatin IC20): -7.61% and -5.83%
inhibition ([17]; at 0.5 µM): -13.2% (inactive) and -8.24% (inactive)
inhibition ([17]; cisplatin combination, at 0.5 µM): -6.37% and -25.6%
inhibition ([17]; cisplatin combination, at 5 µM): -50% and -9.28%
inhibition ([17]; measured here: BGB IC40 combination 0.05 uM, at 0.05 µM): 1.93% and -27.2%
inhibition ([17]; single agent, at 5 µM): -32% and -16.6%
inhibition ([18]; at 0.5 µM): -14.3% (inactive) and -7.44% (inactive)
inhibition ([18]; cisplatin combo, at 5 µM): -2.4% and -9.06%
inhibition ([18]; measured here: BGB IC40 combination, at 0.05 µM): -18.8% and -23%
inhibition [18, 20]: -12.5% and 2.1%
inhibition ([18]; single agent, at 5 µM): -33% and -28.9%
inhibition ([19]; at 0.5 µM): -45.1% (inactive) and -50.6% (inactive)
inhibition ([19]; measured here: with BGB IC20 combination, at 0.5 µM): -3.77% and -48%
inhibition ([19]; measured here: with cisplatin IC20 combination, at 0.5 µM): -65.8% and -54.4%
inhibition ([19]; single agent, at 0.05 µM): -16.2% and -50%
inhibition ([19]; single agent, at 5 µM): 2.18% and -61%

NN=C(N)N
outcome [7]: inactive
outcome [5]: inactive

C=C1C[C@@H]2[C@H](CC[C@]3(C)C(=O)CC[C@@H]23)[C@@]2(C)C=CC(=O)C=C12
outcome [7]: inactive
outcome [5]: inactive
SSMD [8]: 1.72
cell count [8]: 6870
plate-normalised HSF1 focus index [8]: 1.09 (inactive)

CC1(C)C(C=C(Cl)Cl)C1C(=O)OC(C#N)c1cccc(Oc2ccccc2)c1 (centres undefined)
fold fluorescence [6]: 4.81 [at 120.1 µM] (inactive)

Nc1ccncc1
fold fluorescence [6]: 3.69 [at 531.3 µM] (inactive)

C#CCN(C)[C@H](C)Cc1ccccc1
outcome [7]: inactive
outcome [5]: inactive

COc1ccc(C(=O)N2CCCC2=O)cc1
outcome [5]: inactive

CC(C)c1cccc(C(C)C)c1O
outcome [7]: inactive
outcome [5]: inactive

c1ccc(C2CC2)c(OCC2=NCCN2)c1
fold fluorescence [6]: 4.38 [at 231.2 µM] (inactive)
